This passage reports composite z-score and z-score results from PubChem BioAssay.

Experiment [1] concerns PRMT1 (protein arginine N-methyltransferase 1). As to the kind of experiment: small molecules binding arginine methyltransferase PRMT1 – biochemical, small-molecule microarray, 635 nm fluorescence, primary screen (AID 1088).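 Also: binding of Prmt1 protein to compounds spotted on small-molecule microarray slides.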 The conditions noted are these: higher = more signal.
A short description of experiment [2]: growth effects on S. cerevisiae YJM789 – YJM789 clinical isolate, OD600, 24 h, basal, primary screen (AID 1089).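 Also: growth of clinical yeast isolate S. cerevisiae YJM 789 seeded 1000 cells per well; test concentration not given here.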 The conditions noted are these: higher = more signal, called active from +8 up or from −8 down.
Experiment [3] in a line: S. pombe growth modifiers, basal conditions – strain 972, OD600, 24 h, no modulator, primary screen (AID 1090).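 Also: basal condition with compound alone and no growth modifier present; test concentration not given here.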 Conditions: S. pombe 972 growth, higher = more signal, called active from +8 up or from −8 down.
Experiment [4] is described as follows: budding yeast growth modifiers under rapamycin – strain BY4716, OD600, 96 h, primary screen (AID 1091). Also: test concentration not given here. Conditions: S. cerevisiae BY4716 + rapamycin, higher = more signal, called active from +8 up or from −8 down.
Experiment [5] addresses Torsin-1A-interacting protein 2 (Homo sapiens) (UniProt Q8NFQ8). Kind of experiment: small molecules binding lysate-expressed LULL1 – cell lysate, human LULL1 lysate, 635/667 nm fluorescence, primary screen (AID 1092).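 Also: probe is lysate of COS7 cells overexpressing human LULL1; score merges per-feature 667 nm fluorescence with signal-to-noise.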 Conditions: small-molecule microarray, hLULL1 lysate binding, 635 nm fluorescence; higher = more signal.
A short description of experiment [6]: optical density change of DRC41 E. coli – strain DRC41, OD650, 24 h, E. coli filamentation project, primary screen (AID 1093).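 Also: MC1000 strain lacking acrAB efflux and sulA so SOS filamentation is blocked; test concentration not given here.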 Conditions: E. coli DRC41 growth, higher = more signal, called active from +8 up or from −8 down.
A short description of experiment [7]: probe aLefty2 binding to arrayed compounds – biochemical, biotinylated probe, 635/667 nm fluorescence, primary screen (AID 1094).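 Also: score merges spot fluorescence near 667 nm with spot signal-to-noise ratio.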 The conditions noted are these: small-molecule microarray, higher = more signal.
In experiment [8] the test system is Noggin (protein binding on small-molecule microarray). Kind of experiment: small molecules binding Noggin protein – biochemical, 635/667 nm fluorescence, primary screen (AID 1095).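 Also: score merges 667 nm feature fluorescence with signal to noise over triplicate slides.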 The conditions noted are these: 635 nm fluorescence, higher = more signal.
For experiment [9], the target named is Neurogenic locus notch homolog protein 3 (Homo sapiens) (UniProt Q9UM47). Kind of experiment: small molecules binding NOTCH3 protein – biochemical, 635/667 nm fluorescence, primary screen (AID 1096). Conditions: small-molecule microarray, 635 nm fluorescence, higher = more signal.
Experiment [10] can be described thus: probe aEGFR binding to arrayed compounds – biochemical, biotinylated probe, 635/667 nm fluorescence, primary screen (AID 1097).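 Also: probe is a biotinylated anti-EGFR antibody binding compounds printed on slides; score combines fluorescence near 667 nm and signal to noise of each spot.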 The conditions noted are these: small-molecule microarray, higher = more signal.
Experiment [11] deals with Plasmodium falciparum Sir2 (PF13_0152, Sir2A). As to the kind of experiment: Plasmodium falciparum Sir2A binding compounds – biochemical, small-molecule microarray, 635 nm fluorescence, primary screen (AID 1098).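 Also: score merges spot fluorescence intensity with its signal-to-noise ratio.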 Conditions: fluorescence 635 nm, higher = more signal.
Experiment [12] is described as follows: probe aDKK1 binding to arrayed compounds – biochemical, biotinylated probe, 635/667 nm fluorescence, primary screen (AID 1099).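 Also: score merges 667nm spot fluorescence with signal to noise across triplicate slides; reference of the scale not given here.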 The conditions noted are these: small-molecule microarray, higher = more signal.
Experiment [13] can be described thus: probe aCHRDL2 binding to arrayed compounds – biochemical, biotinylated probe, 635/667 nm fluorescence, primary screen (AID 1100). Conditions: small-molecule microarray, higher = more signal.
Experiment [14] is described as follows: change in splice reporter luminescence, either direction, cell-based, HEK293, spliceosome inhibition project, primary screen (AID 1101).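 Also: HEK293 cells carrying a splicing-competent luciferase reporter gene; test concentration not given here.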 The conditions noted are these: HEK293 splicing luciferase reporter, 24 h, higher = more signal, called active from +8 up or from −8 down. Background: In a reporter assay the amount or activity of a reporter protein is the signal.

In experiment [15] the target is Fibroblast growth factor 10 (Homo sapiens) (UniProt O15520). Kind of experiment: compounds binding fibroblast growth factor 10 – biochemical, small-molecule microarray, 635 nm fluorescence, primary screen (AID 1102). The conditions noted are these: FGF10 binding, fluorescence 635 nm, higher = more signal.
Experiment [16] has as its system glycogen synthase kinase-3 (GSK3A per assay name; protocol says GSK3B). As to the kind of experiment: compounds binding glycogen synthase kinase-3 – biochemical, small-molecule microarray, 635 nm fluorescence, GSK3A, primary screen (AID 1103). Also: the record names both GSK3A and GSK3B. The conditions noted are these: fluorescence 635 nm, higher = more signal.
Experiment [17] deals with Epidermal growth factor receptor (Homo sapiens) (UniProt P00533). As to the kind of experiment: compounds binding epidermal growth factor receptor – biochemical, small-molecule microarray, 635 nm fluorescence, primary screen (AID 1104).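 Also: score merges 667 nm emission intensity with spot signal to noise over triplicate slides.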 The conditions noted are these: EGFR binding, higher = more signal.
Experiment [18] has as its target Follistatin-related protein 3 (Homo sapiens) (UniProt O95633). Kind of experiment: compounds binding follistatin-related protein 3 – biochemical, small-molecule microarray, 635 nm fluorescence, primary screen (AID 1105).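 Also: score merges emission near 667 nm and signal to noise per printed spot across three slides.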 The conditions noted are these: FSTL3 binding, higher = more signal.
Experiment [19] deals with Dickkopf-related protein 1 (Homo sapiens) (UniProt O94907). As to the kind of experiment: small molecules binding DKK1 protein – biochemical, small-molecule microarray, 635 nm fluorescence scan, primary screen (AID 1106).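 Also: score merges emission near 667 nm with signal to noise over three replicate slides.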 Conditions: higher = more signal.
For experiment [20], the system named is Inhibin beta A chain (activin A). As to the kind of experiment: small molecules binding activin A – biochemical, small-molecule microarray, 635 nm fluorescence scan, primary screen (AID 1107).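 Also: mouse activin A protein probed at 4.33 µg/mL on printed slides; score merges bound-protein fluorescence near 667 nm with spot signal-to-noise.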 Conditions: INHBA, higher = more signal.

SMILES strings stand for the structures. Activity calls are given as the source filed them.

Follistatin-related protein 3 (Homo sapiens), sequence (O95633 whole entry, looked up): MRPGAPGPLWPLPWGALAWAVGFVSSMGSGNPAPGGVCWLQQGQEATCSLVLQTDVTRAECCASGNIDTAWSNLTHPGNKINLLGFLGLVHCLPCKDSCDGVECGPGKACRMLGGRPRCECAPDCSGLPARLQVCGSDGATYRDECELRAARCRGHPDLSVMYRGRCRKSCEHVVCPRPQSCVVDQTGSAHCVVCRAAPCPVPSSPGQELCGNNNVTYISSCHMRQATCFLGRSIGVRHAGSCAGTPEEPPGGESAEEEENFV
Torsin-1A-interacting protein 2 (Homo sapiens), sequence (Q8NFQ8 whole entry, looked up): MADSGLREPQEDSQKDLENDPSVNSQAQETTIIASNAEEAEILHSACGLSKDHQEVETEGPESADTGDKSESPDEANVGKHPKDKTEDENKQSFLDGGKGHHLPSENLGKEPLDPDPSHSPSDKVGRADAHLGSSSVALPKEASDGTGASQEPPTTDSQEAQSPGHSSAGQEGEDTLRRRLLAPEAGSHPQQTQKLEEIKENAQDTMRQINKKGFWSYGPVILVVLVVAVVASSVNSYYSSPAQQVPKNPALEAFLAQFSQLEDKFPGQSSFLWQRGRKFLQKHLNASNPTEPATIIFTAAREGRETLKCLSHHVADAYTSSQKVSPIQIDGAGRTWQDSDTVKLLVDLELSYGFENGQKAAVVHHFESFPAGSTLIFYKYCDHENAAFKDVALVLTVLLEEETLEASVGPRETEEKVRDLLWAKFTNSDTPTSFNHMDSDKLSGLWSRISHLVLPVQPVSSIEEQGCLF
Epidermal growth factor receptor (Homo sapiens), sequence (P00533 whole entry, looked up): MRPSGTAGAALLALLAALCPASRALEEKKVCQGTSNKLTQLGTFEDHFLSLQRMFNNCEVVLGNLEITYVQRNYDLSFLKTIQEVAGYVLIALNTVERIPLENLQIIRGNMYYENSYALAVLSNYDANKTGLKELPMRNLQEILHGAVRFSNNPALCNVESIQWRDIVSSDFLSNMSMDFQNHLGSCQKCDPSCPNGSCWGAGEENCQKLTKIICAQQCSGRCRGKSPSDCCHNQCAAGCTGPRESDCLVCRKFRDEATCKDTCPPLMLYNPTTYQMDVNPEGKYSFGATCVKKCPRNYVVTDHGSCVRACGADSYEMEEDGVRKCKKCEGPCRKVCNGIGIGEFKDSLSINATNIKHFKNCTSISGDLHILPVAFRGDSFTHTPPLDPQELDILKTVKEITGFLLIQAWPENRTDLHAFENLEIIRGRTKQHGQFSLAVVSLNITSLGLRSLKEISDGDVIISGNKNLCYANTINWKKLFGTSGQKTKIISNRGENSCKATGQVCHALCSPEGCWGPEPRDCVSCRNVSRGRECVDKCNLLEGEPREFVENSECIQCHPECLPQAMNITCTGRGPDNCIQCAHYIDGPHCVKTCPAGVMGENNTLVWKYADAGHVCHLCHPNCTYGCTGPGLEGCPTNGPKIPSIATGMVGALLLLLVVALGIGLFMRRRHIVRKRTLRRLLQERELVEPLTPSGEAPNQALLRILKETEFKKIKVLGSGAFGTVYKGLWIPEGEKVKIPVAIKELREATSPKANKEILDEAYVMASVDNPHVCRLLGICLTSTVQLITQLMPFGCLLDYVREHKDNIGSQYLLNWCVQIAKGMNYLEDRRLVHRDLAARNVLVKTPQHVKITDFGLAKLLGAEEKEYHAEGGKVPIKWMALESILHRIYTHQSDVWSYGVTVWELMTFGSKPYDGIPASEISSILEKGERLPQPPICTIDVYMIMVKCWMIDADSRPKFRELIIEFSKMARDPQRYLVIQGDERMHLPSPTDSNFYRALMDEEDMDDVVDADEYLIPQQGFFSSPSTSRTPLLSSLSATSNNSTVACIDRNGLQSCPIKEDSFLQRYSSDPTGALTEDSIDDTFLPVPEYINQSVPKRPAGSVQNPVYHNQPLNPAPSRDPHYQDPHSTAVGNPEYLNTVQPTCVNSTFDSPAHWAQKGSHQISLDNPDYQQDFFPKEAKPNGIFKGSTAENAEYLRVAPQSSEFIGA
Dickkopf-related protein 1 (Homo sapiens), sequence (O94907 whole entry, looked up): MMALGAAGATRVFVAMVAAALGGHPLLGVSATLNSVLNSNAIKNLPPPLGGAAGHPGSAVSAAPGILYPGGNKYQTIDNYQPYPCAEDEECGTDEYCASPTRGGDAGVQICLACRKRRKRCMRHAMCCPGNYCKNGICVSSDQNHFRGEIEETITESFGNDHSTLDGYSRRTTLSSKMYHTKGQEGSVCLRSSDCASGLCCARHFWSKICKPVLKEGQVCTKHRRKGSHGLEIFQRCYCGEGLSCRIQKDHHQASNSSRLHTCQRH
Neurogenic locus notch homolog protein 3 (Homo sapiens), sequence (Q9UM47 whole entry, looked up): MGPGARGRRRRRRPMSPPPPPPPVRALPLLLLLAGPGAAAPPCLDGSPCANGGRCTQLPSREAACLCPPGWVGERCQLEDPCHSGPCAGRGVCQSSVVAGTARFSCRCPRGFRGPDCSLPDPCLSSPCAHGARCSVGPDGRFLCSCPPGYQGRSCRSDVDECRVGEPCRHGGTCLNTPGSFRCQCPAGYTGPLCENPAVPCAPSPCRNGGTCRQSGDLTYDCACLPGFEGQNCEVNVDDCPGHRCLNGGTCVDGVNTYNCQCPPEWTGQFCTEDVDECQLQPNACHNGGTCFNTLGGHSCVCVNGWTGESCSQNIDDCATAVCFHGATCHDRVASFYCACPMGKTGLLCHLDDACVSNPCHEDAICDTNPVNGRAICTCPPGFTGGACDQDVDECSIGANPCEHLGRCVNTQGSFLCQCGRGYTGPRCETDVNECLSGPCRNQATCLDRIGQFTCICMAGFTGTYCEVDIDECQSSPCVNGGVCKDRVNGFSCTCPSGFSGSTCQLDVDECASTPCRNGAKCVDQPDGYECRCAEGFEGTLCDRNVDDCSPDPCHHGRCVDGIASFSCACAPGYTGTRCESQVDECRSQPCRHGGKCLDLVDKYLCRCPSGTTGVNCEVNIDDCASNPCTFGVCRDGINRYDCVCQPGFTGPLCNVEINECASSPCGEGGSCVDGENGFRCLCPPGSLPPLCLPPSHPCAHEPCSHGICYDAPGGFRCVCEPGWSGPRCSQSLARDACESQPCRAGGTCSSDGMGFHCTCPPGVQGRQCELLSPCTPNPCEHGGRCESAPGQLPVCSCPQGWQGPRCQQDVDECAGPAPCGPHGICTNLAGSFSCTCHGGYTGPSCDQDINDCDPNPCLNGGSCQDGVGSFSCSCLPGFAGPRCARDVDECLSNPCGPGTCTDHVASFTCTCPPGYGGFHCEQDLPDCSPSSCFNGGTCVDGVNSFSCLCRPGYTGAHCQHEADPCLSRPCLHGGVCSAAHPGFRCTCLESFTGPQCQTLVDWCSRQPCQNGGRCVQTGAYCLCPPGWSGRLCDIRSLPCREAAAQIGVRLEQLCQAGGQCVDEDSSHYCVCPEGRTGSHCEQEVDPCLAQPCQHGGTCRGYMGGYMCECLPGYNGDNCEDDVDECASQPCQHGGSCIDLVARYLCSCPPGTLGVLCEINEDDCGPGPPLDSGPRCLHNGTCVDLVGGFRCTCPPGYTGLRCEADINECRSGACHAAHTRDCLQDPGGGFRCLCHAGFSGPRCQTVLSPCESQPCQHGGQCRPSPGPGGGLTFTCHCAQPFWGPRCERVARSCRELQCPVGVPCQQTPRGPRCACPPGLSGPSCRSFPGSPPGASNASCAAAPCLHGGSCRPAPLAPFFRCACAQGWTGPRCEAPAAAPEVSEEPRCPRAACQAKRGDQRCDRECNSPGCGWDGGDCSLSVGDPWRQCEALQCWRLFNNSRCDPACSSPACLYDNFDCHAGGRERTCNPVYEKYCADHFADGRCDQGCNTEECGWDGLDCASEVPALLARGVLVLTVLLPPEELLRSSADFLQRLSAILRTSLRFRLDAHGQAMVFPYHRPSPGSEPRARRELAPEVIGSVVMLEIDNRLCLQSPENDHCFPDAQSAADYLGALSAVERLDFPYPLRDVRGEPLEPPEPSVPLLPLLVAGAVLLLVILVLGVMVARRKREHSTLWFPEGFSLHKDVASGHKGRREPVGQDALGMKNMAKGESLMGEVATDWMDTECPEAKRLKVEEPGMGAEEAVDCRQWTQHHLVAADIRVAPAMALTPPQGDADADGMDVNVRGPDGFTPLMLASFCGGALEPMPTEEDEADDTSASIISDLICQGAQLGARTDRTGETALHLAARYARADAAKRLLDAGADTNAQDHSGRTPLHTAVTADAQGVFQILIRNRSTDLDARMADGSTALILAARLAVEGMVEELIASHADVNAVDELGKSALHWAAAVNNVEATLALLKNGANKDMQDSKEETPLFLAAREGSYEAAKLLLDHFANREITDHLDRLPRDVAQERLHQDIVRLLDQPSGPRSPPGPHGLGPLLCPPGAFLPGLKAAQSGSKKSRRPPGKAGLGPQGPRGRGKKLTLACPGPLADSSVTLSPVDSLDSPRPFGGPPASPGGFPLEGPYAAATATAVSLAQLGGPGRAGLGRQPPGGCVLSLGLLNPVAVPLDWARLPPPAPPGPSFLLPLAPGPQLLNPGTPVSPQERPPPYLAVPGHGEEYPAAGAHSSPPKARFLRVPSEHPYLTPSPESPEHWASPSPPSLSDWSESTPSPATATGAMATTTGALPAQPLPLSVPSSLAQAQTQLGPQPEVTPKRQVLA
Fibroblast growth factor 10 (Homo sapiens), sequence (O15520 whole entry, looked up): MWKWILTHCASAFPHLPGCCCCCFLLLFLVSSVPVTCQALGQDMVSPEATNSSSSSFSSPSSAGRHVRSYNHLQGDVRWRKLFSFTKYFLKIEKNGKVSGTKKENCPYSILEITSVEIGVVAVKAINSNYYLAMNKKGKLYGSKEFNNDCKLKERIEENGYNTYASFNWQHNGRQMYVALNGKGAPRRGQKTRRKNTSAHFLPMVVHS

Turning to `COc1ccc([Si](C)(C)[C@@H]2[C@@H](CCO)O[C@]3(C(=O)N(Cc4ccccc4)c4ccccc43)[C@H]2C)cc1`, the composite z-score in experiment [1] was 1.06; in experiment [5], 0.955; in [7], -0.228; in [8] it was 0.0139; in [9] it was 0.167; in experiment [10], -0.143. Besides, the composite z-score is 0.183 in [11]; -0.18 in [12]; -0.455 in [13]; 0.633 in experiment [15]; 0.16 in [16]; 0.187 in experiment [17]. Moreover, the composite z-score was 0.174 in experiment [18], 0.104 in experiment [19] and -0.0249 in experiment [20]. In addition, the z-score was 0.566 (inactive) in experiment [2]; 0.124 (inactive) in experiment [3]; 1.24 (inactive) in [4]; 1.73 (inactive) in [6]; -0.535 (inactive) in experiment [14].

Regarding `O=C1C2C=CC(C(O)C#Cc3ccccc3)N(Nc3ccccc3)C2C(=O)N1c1ccccc1` (stereo not given), the composite z-score is 0.398 in experiment [1]; 2.95 in experiment [5]; 0.217 in [7]; -0.418 in [8]; 0.314 in experiment [9]; -0.108 in [10]. Also, the composite z-score in experiment [11] is 1.66; in [12], -0.0212; in experiment [13], 0.498; in experiment [15], -0.102; in experiment [16], -0.208; in experiment [17], -0.512. Further, the composite z-score in experiment [18] is -0.445; in experiment [19] it was -0.572; in experiment [20] it was 0.687. The z-score was 0.132 (inactive) in [2]; -0.0141 (inactive) in experiment [3]; 0.104 (inactive) in [4]; -0.389 (inactive) in experiment [6]; 0.287 (inactive) in [14].

On to `CO[C@H]1COC(=O)[C@H](C)NC(=O)CC=C[C@@H](C)[C@H](NS(=O)(=O)c2ccc(C)cc2)COC(=O)[C@@H](OCc2ccccc2)C=C[C@@H]1C`, for which the composite z-score is 0.229 in experiment [1]; -0.569 in experiment [5]; -0.316 in experiment [7]; 0.801 in experiment [8]; -0.439 in experiment [9]; -0.168 in experiment [10]. Further, the composite z-score was -0.189 in experiment [11]; -0.667 in experiment [12]; -0.97 in experiment [13]; 0.0808 in experiment [15]; 0.258 in experiment [16]; 0.286 in experiment [17]. Moreover, the results for the composite z-score in experiment [18], in experiment [19] and in experiment [20] were 0.512, 1.37 and 0.51, respectively. The z-score is 1.22 (inactive) in [2]; 0.129 (inactive) in [3]; 2.1 (inactive) in experiment [4]; 0.176 (inactive) in [6]; -0.138 (inactive) in experiment [14].

As for `NC(=O)[C@H]1[C@@H]2C(=O)O[C@@H](c3ccccc3)[C@@H](c3ccccc3)N2[C@@H](c2ccc(O)cc2)[C@]12C(=O)Nc1ccc(C#CCCO)cc12`, the composite z-score was -0.484 in experiment [1]; 0.497 in experiment [5]; -0.05 in experiment [7]; -1.02 in experiment [8]; -0.714 in experiment [9]; -0.112 in experiment [10]. Moreover, the composite z-score in [11] is 1.61; in experiment [12], -0.0626; in [13], 0.604; in [15] it was -0.187; in experiment [16], -1.6; in experiment [17], -1.52. The values for the composite z-score in experiment [18], in experiment [19] and in experiment [20] were -0.681, -0.889 and -0.142, respectively. Besides, the z-score in experiment [2] is -0.178 (inactive); in experiment [3], -0.196 (inactive); in [4], -0.503 (inactive); in experiment [6], 0.0528 (inactive); in experiment [14], -0.205 (inactive).

For the compound `COC(=O)C[C@H]1O[C@]2(C(=O)N(C)c3ccccc32)[C@@H](C)[C@@H]1[Si](C)(C)c1ccc(OC)cc1`, the composite z-score is 0.53 in experiment [1]; 0.49 in experiment [5]; -0.0667 in [7]; 1.07 in experiment [8]; 0.622 in experiment [9]; 0.0104 in [10]. The composite z-score is 0.377 in [11]; -0.198 in experiment [12]; -0.514 in [13]; 1.29 in experiment [15]; 0.637 in [16]; 0.309 in [17]. Also, the composite z-score in [18] is 0.558; in experiment [19], 0.344; in experiment [20] it was -0.27. Moreover, the z-score in [2] is -3.04 (inactive); in [3], -16.7 (active); in experiment [4], -1.54 (inactive); in [6] it was 1.67 (inactive); in [14], -1.78 (inactive).
